Source: PubChem BioAssay
Most compounds without a hit are left out; they make up all but 1.8% or so of the library.
PTHR1 ag: PTHR1 (human) receptor agonism; Q03431; HEK293 GP2 PTHR1 cells, GloSensor cAMP luminescence, 1 h; Potency, µM (top dose mostly 115 µM), without a hit: at the highest dose activation, hits mostly activators; 0.075% of 410,000 active; AID 743266; note: nearly all actives have a fitted effect of over 55% in size
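HEK-293-derived GP2 cells expressing PTHR1 and a GloSensor cAMP reporter, 3,000/well, plated overnight, given luciferin plus IBMX (each 0.5 mM as added) for 1 h at 37 °C, then compound for 1 h at 37 °C. Luminescence was read after 15 min at room temperature.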
HEK293 tox: cytotoxic in the GLP-1 receptor inverse agonist counter-screen. HEK293 cAMP-luciferase reporter cells, luminescence, 24 h. Potency, µM (titrated, usually from 38.3 µM), for inactives: at the highest dose activity change, negative = inhibition, usual class: inhibitors. 0.13% of 410,000 active. AID 624418;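 note: loss of luciferase light is scored as toxicity; % is set by controls: 0 for no effect and ±100 for the full control effect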
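MLSMR compounds, 24 hr on cells at 37 deg C/5% CO2; luminescence after luciferase reagent (12 min RT). Inhibition counted as the undesired cytotoxic outcome.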
RGS4 inhibitor: blocks human RGS4-accelerated GTP hydrolysis; Transcreener GDP fluorescence polarization, RGS4-accelerated GTP hydrolysis; Potency, µM (series often up to 114 µM), inactives show at the highest dose activity change, negative = inhibition, most hits filed as inhibitors; 0.039% of 390,000 active; AID 504845; note: % is set by controls: 0 for no effect and ±100 for the full control effect; nearly all actives have a fitted effect of over 75% in size
Target sequence (P49798 whole entry, looked up): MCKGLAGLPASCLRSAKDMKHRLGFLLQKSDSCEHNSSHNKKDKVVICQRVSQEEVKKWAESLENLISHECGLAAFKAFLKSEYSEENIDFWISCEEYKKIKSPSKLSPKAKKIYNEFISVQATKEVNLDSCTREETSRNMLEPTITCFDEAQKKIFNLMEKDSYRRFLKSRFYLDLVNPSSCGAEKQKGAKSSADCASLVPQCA
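MLSMR compounds (23 nl, pin-transferred) preincubated 10 min at room temperature with a 500nM (2x) first reagent, then RGS4 at 900nM (2x) plus Transcreener GDP mix added; fluorescence polarization (620/688 nm) read before and after 90 min at 30 °C.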
GLP1R ag: agonists of human GLP-1 receptor; P43220; HEK293 GLP-1R CRE-luciferase, luminescence, 4-6 h; cells express a hypersensitive GLP-1R form; Potency, µM (highest dose often 45.6 µM), for the others: at the top dose activation, hits mostly activators; 0.007% of 380,000 active; AID 624172; note: % of control where 0% means no effect
KAT2A inh: inhibitors of human GCN5L2 histone acetyltransferase. Q92830. GCN5L2 HAT assay, ThioGlo1 CoA-SH fluorescence. Potency, µM (highest dose often 58.9 µM), without a hit: at the highest dose activity change, negative = inhibition, actives largely listed as inhibitors. 0.21% of 390,000 active; note: % is set by controls: 0 for no effect and ±100 for the full control effect
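GCN5L2 (20 nM) in 50mM HEPES pH 7.5, 0.1mM EDTA, 0.01% Tween-20 preincubated 15 min with compounds at room temperature. Reaction started with H3(1-25) 75uM, acetyl-CoA 70uM, ThioGlo1 50uM; CoA-thiol fluorescence (Ex340/Em540) read at 0 and 20 min.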
GLP-1R inv ag: GLP-1 receptor (human) inverse agonism. HEK293 GLP-1R CRE-luciferase, luminescence, 24 h; GLP-1R form is constitutively active. P43220. 1.6% of 410,000 active. Potency, µM (series often up to 38.3 µM), without a hit: top-dose activity change, negative = inhibition, actives largely listed as inhibitors; note: % is set by controls: 0 for no effect and ±100 for the full control effect; nearly all actives have a fitted effect of over 55% in size
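Assay principle: reduced luminescence from a cAMP-responsive reporter in HEK293 cells co-expressing a constitutively active GLP-1R. Conditions: 24 hr compound incubation, 37 deg C, 5% CO2.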
* marks the source's active call; other numbers are inactive results; [ ] = remark or other dose. Calls come from the whole dose curve; as a rule, active = well fitted curve in the direction sought with a large enough effect; inconclusive = small, poorly fitted or top-dose-only effect, or another doubt; inactive = no such curve, though single readings can be large; an effect the other way counts as inactive or inconclusive. Potency is the fitted concentration of half-maximal effect.

What do the screens show for `COc1ccc([N+](=O)[O-])cc1NC(=S)NC(NC(=O)Cc1ccc(OC)c(OC)c1)C(Cl)(Cl)Cl` (stereo not given)?
PTHR1 ag: inconclusive; HEK293 tox: inconclusive; RGS4 inhibitor: -38.1%; GLP1R ag: -5.0%; KAT2A inh: -3.5%; GLP-1R inv ag: 4.47µM*

What do the screens show for `CCO[C@@H]1OC(C(=O)N2CCN(Cc3ccccc3)CC2)=C[C@H](c2coc3ccccc3c2=O)[C@H]1CCCO`?
PTHR1 ag: inactive; HEK293 tox: -23.5%; RGS4 inhibitor: -12.6%; GLP1R ag: -1.7%; KAT2A inh: -0.3%; GLP-1R inv ag: -6.6%

What do the screens show for `COC(=O)CCN(Cc1ccco1)S(=O)(=O)c1ccc(F)cc1Br`?
RGS4 inhibitor: -8.0%

What do the screens show for `CC(=O)NCCNc1cc(-c2ccccc2CN(C)C)ncn1`?
KAT2A inh: 0.6%

How did COc1ccc(CNC(=O)CN2CCN(C(c3ccccc3)c3ccccc3)CC2)cc1 do in these assays?
PTHR1 ag: -2.0%; HEK293 tox: -13.7%; RGS4 inhibitor: -5.5%; GLP1R ag: 17.0%; KAT2A inh: -5.8%; GLP-1R inv ag: 12.6µM*

How did c1ccc2c(c1)ncn2-c1ncnc2sc3c(c12)CCCC3 do in these assays?
PTHR1 ag: inactive; HEK293 tox: -28.9%; RGS4 inhibitor: -0.3%; GLP1R ag: 5.1%; KAT2A inh: -4.0%; GLP-1R inv ag: 4.47µM*

What do the screens show for `O=C(NNc1ccccc1)/C(=C\c1cccnc1)NC(=O)c1ccccc1`?
PTHR1 ag: inactive; HEK293 tox: 0.0%; RGS4 inhibitor: -1.3%; GLP1R ag: 8.2%; KAT2A inh: -6.2%; GLP-1R inv ag: 3.55µM*

What do the screens show for `COc1ccc(Br)cc1C(C[N+](=O)[O-])c1c(N)n(C)c(=O)n(C)c1=O` (stereo not given)?
PTHR1 ag: -35.2%; HEK293 tox: 10µM*; RGS4 inhibitor: -25.0%; GLP1R ag: -2.1%; KAT2A inh: -16.1%; GLP-1R inv ag: inconclusive

What do the screens show for `CCCCCCCc1nn2c(=O)cc(O)nc2s1`?
PTHR1 ag: -24.6%; HEK293 tox: 11.7%; RGS4 inhibitor: -2.8%; GLP1R ag: 1.6%; KAT2A inh: -9.6%; GLP-1R inv ag: 14.4%

What do the screens show for `Cc1cccnc1CN1CCN(Cc2nc(C(c3ccccc3)c3ccccc3)no2)CC1`?
PTHR1 ag: -34.6%; HEK293 tox: 9.6%; RGS4 inhibitor: -6.5%; GLP1R ag: 0.9%; KAT2A inh: -1.5%; GLP-1R inv ag: 5.01µM*

Results for CN(C)CCOCCOc1ccc(Cl)cc1C(C)(C)C ?
PTHR1 ag: inconclusive; HEK293 tox: inconclusive; RGS4 inhibitor: -11.1%; GLP1R ag: -0.1%; KAT2A inh: -1.0%; GLP-1R inv ag: 5.62µM*

What do the screens show for `Cc1cccc(C)c1OCc1cc(C(=O)N2CCN(c3ccccc3)CC2C)no1` (stereo not given)?
PTHR1 ag: -50.2%; HEK293 tox: -4.4%; RGS4 inhibitor: -51.4%; GLP1R ag: 3.6%; KAT2A inh: -26.4%; GLP-1R inv ag: inconclusive

How did COc1ccc(OC)c(NC(=O)CSc2nnc(C3CCCCC3)n2-c2ccccc2)c1 do in these assays?
PTHR1 ag: inactive; HEK293 tox: 2.0%; RGS4 inhibitor: 15.2%[11.4 µM]; GLP1R ag: 6.1%; KAT2A inh: -10.1%; GLP-1R inv ag: 3.98µM*
